Compound activity: PubChem, National Center for Advancing Translational Sciences (NCATS)
The list is not random: actives were taken first. Their share in the collection is about 14%.
HCV inhibitor: blocks hepatitis C virus; Potency, µM (highest dose often 41.8 µM), for the others: at the top dose activity change, negative = inhibition, usual class: inhibitors; 340,000 tested, 3.4% active; AID 651820; Huh7.5.1 HCVcc-Cre infection, luciferase reporter, 44 h; note: potency is the fitted concentration of half-maximal effect
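A cell-based infection assay in which seeded cells (1,000 per well) receive test compound after 4 h, are inoculated with HCVcc-Cre at approximately 0.5 moi, and are incubated 44 h before luminescence detection.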
Pf growth 96h: inhibits malaria parasite growth, 96 h | Potency, µM (top dose mostly 28.7 µM), for inactives: at the top dose activity change, negative = inhibition, hits mostly inhibitors | AID 504834 | P. falciparum luciferase reporter growth, 96 h | 320,000 tested, 6.9% active; note: potency is the fitted concentration of half-maximal effect
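Infected RBCs, 2% Hct / 0.05% parasitemia final; luciferase-reporter P. falciparum; cpd 96 h, 37 C, 5% CO2; luciferase detection reagent; luminescence.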
Pf growth 48h: P. falciparum growth inhibition at 48 hours (one generation); P. falciparum luciferase growth in erythrocytes, 48 h; Potency, µM (highest dose often 28.7 µM), for inactives: top-dose activity change, negative = inhibition, actives largely listed as inhibitors; 310,000 tested, 5.9% active; AID 504832; note: potency is the fitted concentration of half-maximal effect
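In quantitative HTS format, infected erythrocytes bearing luciferase-reporter parasites were treated for a single generation at 37 C. Luminescence after adding detection reagent served as the growth measure.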
Lassa entry inh: blocks Lassa virus binding to or entry into cells; Lassa virus pseudotype entry inhibition, cell reporter; Potency, µM (highest dose often 37.9 µM), for the others: at the top dose activity change, negative = inhibition, most hits filed as inhibitors; 300,000 tested, 1.2% active; AID 540256; calls by dose curve; tested in HEK293 cells; note: potency is the fitted concentration of half-maximal effect; nearly all actives have a fitted effect of over 50% in size
MARV entry inh: Marburg virus entry inhibition | Marburg virus pseudotyped entry inhibition, cell reporter | Potency, µM (series often up to 37.8 µM), without a hit: at the top dose activity change, negative = inhibition, hits mostly inhibitors | 300,000 tested, 1.8% active; calls by dose curve; tested in HEK293 cells; note: potency is the fitted concentration of half-maximal effect
HCMV inh: inhibitors of human cytomegalovirus; AID 1259415; activity change, negative = inhibition, % at 57.5 µM; 410,000 tested, 4.5% active; HFF cells, HCMV-luciferase reporter, 72 h; hits give low values; in the data active = activity change below about -60%; inconclusive = no clear call, values can overlap the other calls; inactive = above about -39%
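After 16 h attachment at 37C, HFF cells received test compound and HCMV-luciferase (1 PFU/cell); reporter luminescence read 72 h later, data normalized against buffer-only and known inhibitor Salinomycin.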
Numbers without * were called inactive; ? = inconclusive; . = no result shown; [ ] = another dose, or the depositor's remark. Unless noted, calls come from the whole dose curve; as a rule, active = well fitted inhibition curve with a large enough effect; inconclusive = small, poorly fitted or top-dose-only effect, or another doubt; inactive = no such curve, though single readings can be large or run the other way. % is set by controls: 0 for no effect and ±100 for the full control effect.

SMILES	HCV inhibitor	Pf growth 96h	Pf growth 48h	Lassa entry inh	MARV entry inh	HCMV inh
Cc1cc(=O)oc2cc(NC(=O)c3cc([N+](=O)[O-])ccc3N3CCOCC3)ccc12	10µM*	?	0%	.	?	?
CCN(CC)c1cc(C)c2cc(NC(=O)c3cc(OC)cc(OC)c3)ccc2n1	.	.	.	?	0%[46.1 µM]	-85*
Cn1c(=O)c2c(nc(NCCc3ccccc3)n2Cc2ccc(Cl)c(Cl)c2)n(C)c1=O	.	.	.	-3%[46.1 µM]	-14%[46.1 µM]	11
Cc1csc(NC(=O)CSc2ncnc3ccccc23)n1	?	28%	-5%	1%	-14%	?
CN(Cc1cn(C)nc1-c1cccc(Cl)c1)CC1CCCCO1 (stereo not drawn)	4%	10µM*	6%	-12%[46.1 µM]	?	7
CC(SC#N)C(=O)C12CC3CC(CC(C3)C1)C2 (stereo not drawn)	0%	30%	13µM*	-1%[46.1 µM]	?	?
C=CCSc1nc2ccccc2c(=O)n1Cc1ccccc1	-12%	84%	12µM*	-11%	?	-27
COC(=O)[C@H](NC(=O)c1cc(-c2ccccc2)nc2ccccc12)c1ccccc1	35µM*	.	.	?	?	-24
COc1ccc2oc(-c3ccc(C)c(NC(=O)Cc4ccc(Cl)cc4)c3)nc2c1	.	.	.	14%[46.1 µM]	-1%[46.1 µM]	44
CC(C)Cn1c(-c2ccco2)nc2c(c(=O)c3ccccc3n2C)c1=O	-18%	1.2µM*	1.3µM*	15%	-6%	-27
COC(=O)c1cc(Nc2nc3ccccc3nc2NS(=O)(=O)c2ccc(C)cc2)ccc1Cl	.	.	.	10%[46.1 µM]	?	-106*
COCCNC(=O)C1(C)CCCN(Cc2ccc3ccccc3c2Br)C1 (stereo not drawn)	.	.	.	.	.	-18
COc1cccc(OCc2cc(C3Nc4ccccc4C(=O)N3Cc3ccco3)ccc2OC)c1 (stereo not drawn)	?	-7%	8.3µM*	8.9µM*	?	-21
N#CCCN(C(=O)COC(=O)c1ccc2ccccc2n1)c1ccccc1	12%	-10%	-8%	.	.	-4
CC(=O)c1cc(CC(=O)N2CCc3c([nH]c4ccccc34)C2c2ccccn2)cs1 (stereo not drawn)	-25%	?	?	?	?	-17
c1nc(N2CCCCC2)c2[nH]cnc2n1	-2%	13µM*	-8%	-5%	?	-71*
CCCCc1nc2cc(C(=O)NCc3cn(C)nc3C)ccc2o1	13µM*	?	-12%	?	11%[46.1 µM]	-37
Cc1ccc(C2(c3ccccc3)NC(=O)N(CC(=O)NC3CCCCC3)C2=O)cc1C (stereo not drawn)	?	?	?	?	-14%	?
OC1(c2cccs2)CN(c2ccc(Br)cc2)C2=[N+]1CCCS2 (stereo not drawn)	?	?	?	.	.	0
COC(=O)C1=C(C)N(C)C(=O)NC1c1ccccc1 (stereo not drawn)	?	57%	-6%	3%	-11%	5
Cc1cc(C#Cc2c(-c3ccccc3)n(C)c3ccccc23)ccc1F	-13%[8.37 µM]	5.9µM*	?	.	.	-21
COc1cccc(CN(C)C[C@@H]2OCc3ccccc3-c3c(n(C)c4ccccc34)C(=O)N([C@@H](C)CO)C[C@H]2C)c1	.	.	.	.	.	-105*
Cc1ccc(C)c(S(=O)(=O)N2CCCOC2CNC(=O)C(=O)NCc2ccco2)c1 (stereo not drawn)	-24%	-20%	?	-13%	-15%	-39
O=S(=O)(c1ccccc1)c1c2c(cc3ccc(Cl)cc13)CCC2	.	.	.	.	.	-4
Cc1cc(=O)oc2cc(CN3C(=O)C(=O)c4cc(F)ccc43)ccc12	.	.	.	.	.	-39
SMILES	HCV inhibitor	Pf growth 96h	Pf growth 48h	Lassa entry inh	MARV entry inh	HCMV inh
CCc1ccc(C(=O)NNC(=O)C2CC(=O)N(Cc3ccccc3)C2)cc1 (stereo not drawn)	?	22%	-5%	1%	15%[46.1 µM]	-32
COc1ccc(C(CNC(=O)c2ccc(NS(=O)(=O)c3ccc(F)c(C)c3)cc2)N2CCCC2)cc1 (stereo not drawn)	?	.	.	-12%	?	-15
C[C@H]1[C@@H](NS(=O)(=O)Cc2ccccc2)CC[C@@]23CCCN2C(=O)CCC[C@@H]13	.	.	.	.	.	5
O=C(/C=C/c1ccc(Cl)cc1)Nc1ccc(N2CCOCC2)cc1	-11%	12%	-11%	5%	13%	-18
O=C(C1=C[C@H](C2CCCCC2)C[C@H](OCc2ccc(CO)cc2)O1)N1CCN(Cc2ccc3c(c2)OCO3)CC1	2%[8.37 µM]	10µM*	?	.	.	.
Cc1ccc(C)c(N2CCN(c3c(CN4CCCC4)c(=O)oc4ccccc34)CC2)c1	.	.	.	23%[46.1 µM]	?	0
C[C@@H]1CN([C@H](C)CO)C(=O)c2cc(NC(=O)Cc3ccccc3)ccc2O[C@H]1CN(C)Cc1ccc(Oc2ccccc2)cc1	11µM*	.	.	.	.	53
COc1ccc(NC(=O)c2ccco2)cc1S(=O)(=O)N1CCCCC1	-28%	-12%	4%	-5%	1%	-24
COc1cc(CCC(=O)Nc2ccc(C)c(S(=O)(=O)N3CCCCCC3)c2)cc(OC)c1OC	7.9µM*	10µM*	12µM*	?	?	-70*
Cc1ccccc1CN1CCCN(CC(=O)Nc2ccc(F)cc2)S1(=O)=O	.	.	.	-25%[46.1 µM]	.	-12
COC(=O)[C@H](Cc1ccccc1)N(Cc1ccccc1)S(=O)(=O)N(Cc1ccccc1)[C@@H](Cc1ccccc1)C(=O)OC	-17%[8.37 µM]	.	.	.	.	-96*
COc1ccc(CN2CCNC(=O)C2CC(=O)N(C)CC2CCOCC2)cc1C (stereo not drawn)	-13%	?	-5%	15%	-7%	12
Cc1ccc(CN(C(=O)COc2ccc(Cl)c(C)c2)C2CCS(=O)(=O)C2)o1 (stereo not drawn)	.	.	.	-29%[46.1 µM]	-2%[46.1 µM]	-18
CC(C)(C)OC(=O)CN1C(=O)C(Sc2n[nH]c(-c3ccccc3)n2)CCc2ccccc21 (stereo not drawn)	4%	1.5µM*	?	?	8%	?
C/C(=N\NC(=S)NCc1ccccc1)c1ccccc1	0%	-3%	21%	?	?	139
COC(=O)C1=C(C)N(Cc2ccccc2)C(=NCc2ccco2)N[C@H]1c1cccc(F)c1	0%	.	.	.	.	1
CC1CCN(C(=O)COC(=O)c2ccccc2C(=O)c2ccccc2)CC1	3%	.	.	?	16%	6
C#CCN1C(=O)CC[C@@H](S(=O)(=O)c2ccccc2)[C@@H]1c1ccccc1	.	.	.	.	.	1
CCN(CC)C(=O)COc1ccc(/C(C)=N/NC(=O)c2ccccc2-n2cccc2)cc1	8%	?	?	-13%	-1%	50
O=C(NCCNc1ccc([N+](=O)[O-])cc1C(F)(F)F)c1ccccc1	5%	13µM*	?	1%	?	?
CCCN(CCC)C(=O)c1ccc2c(=O)n(Cc3ccco3)c(=S)[nH]c2c1	-13%	0%	-16%	-22%	6%	-90*
O=C(CN1CCN(c2ccccc2)CC1)Nc1ccccc1Cl	1%	-3%	-15%	.	.	-33
COc1ccc(C(=O)Nc2nc3n(n2)C(c2ccc(Cl)cc2)C=C(c2ccccc2)N3)cc1OC (stereo not drawn)	.	.	.	-19%[46.1 µM]	?	-39
Fc1ccc(N2CCN(c3nc4ccccc4c4nc(-c5ccccc5)nn34)CC2)cc1	.	.	.	.	3%[46.1 µM]	-25
